Data reported in PubChem BioAssay (NCI).
This is part of a sample that, as a whole, favours compounds with a hit. Of some 79,000 tested, about 15% had one in any assay. Values without a mark were called inactive. Calls of active or inactive are those of the source. Rule as the data show it: active = growth inhibition above about 70%; inactive = the rest.

Columns and labels:
[1] = NCI Yeast Anticancer Drug Screen. Data for the rad50 strain (AID 155);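 also: 0% = growth of vehicle-only cultures of the same strain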; settings: S. cerevisiae rad50 strain growth inhibition, stronger effect = higher value
Outline: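 Genetically altered yeast (DNA repair pathway); compound treatment; growth inhibition vs vehicle ctrl.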

[2] = NCI Yeast Anticancer Drug Screen. Data for the mec2-1 strain (AID 157); settings: S. cerevisiae mec2-1 strain, stronger effect = higher value
Outline: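 Cells of the genetically defined mec2-1 yeast strain are incubated with test compound. Inhibition of growth is calculated against vehicle-treated controls.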

[3] = NCI Yeast Anticancer Drug Screen. Data for the sgs1 mgt1 strain (AID 161);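 also: 0% = growth of cultures given vehicle only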; settings: S. cerevisiae sgs1 mgt1 strain, stronger effect = higher value
Outline: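 Inhibition of yeast growth, normalised to vehicle-treated controls, is reported for a strain bearing genetic alterations in DNA damage repair.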

[4] = NCI Yeast Anticancer Drug Screen. Data for the cln2 rad14 strain (AID 165);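 also: 0% = growth equal to vehicle treated cultures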; settings: S. cerevisiae cln2 rad14 strain, stronger effect = higher value
Outline: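 The screen exposed genetically defined yeast (cln2 rad14) to test compounds and scored growth inhibition relative to vehicle-treated controls.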

[5] = NCI Yeast Anticancer Drug Screen. Data for the bub3 strain (AID 167); settings: S. cerevisiae bub3 mutant strain, stronger effect = higher value
Outline: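 Yeast carrying a defined mutation is treated with each compound, and growth is compared with that of vehicle-exposed cells to give inhibition.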

[6] = NCI Yeast Anticancer Drug Screen. Data for the mlh1 rad18 strain (AID 175); settings: S. cerevisiae mlh1 rad18 strain growth inhibition, stronger effect = higher value
Outline: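 Compound-treated yeast growth, normalised to vehicle controls. Strain bears defined DNA repair mutations.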

[7] = at 5.0 µM (retest, dose inferred, filed as 0.5)
[8] = at 50.0 µM (retest, dose inferred, filed as 5.0)

SMILES | growth inhibition [1, 7] | growth inhibition [1, 8] | growth inhibition ([1]; at 50.0 µM) | growth inhibition [2, 7] | growth inhibition [2, 8] | growth inhibition ([2]; at 50.0 µM) | growth inhibition [3, 7] | growth inhibition [3, 8] | growth inhibition ([3]; at 50.0 µM) | growth inhibition [4, 7] | growth inhibition [4, 8] | growth inhibition ([4]; at 50.0 µM) | growth inhibition [5, 7] | growth inhibition [5, 8] | growth inhibition ([5]; at 50.0 µM) | growth inhibition [6, 7] | growth inhibition [6, 8] | growth inhibition ([6]; at 50.0 µM)
CCCCOC(=O)C(C)OC(=O)NNc1ccccc1 (configuration not stated) | 10% | 51% | 48.2% | 0% | 12% | 36% | 1% | 39% | 36% | 7% | 34% | 36.7% | 9% | 88% (active) | 99% (active) | 6% | 87% (active) | 67%
CC(Cc1ccccc1)NN1CCOC(c2ccccc2)C1C (configuration not stated) | 2% | 66% | 32.1% | -2% | 56% | 56.8% | 0% | 78% (active) | 64.2% | -1% | 16% | 13.1% | 9% | 59% | 46% | -3% | 72% (active) | 73% (active)
O=C1C=CC(=O)N1CCc1ccccc1 | -33% | 97% (active) | 99.5% (active) | -31% | 98% (active) | 99.5% (active) | -34% | 98% (active) | 99.3% (active) | -10% | 98% (active) | 99.3% (active) | -45% | 98% (active) | 99.3% (active) | -90% | 97% (active) | 99.2% (active)
C=C(C)/C([O-])=N/[N+](C)(C)CC(O)CCCCCCCCCCCC (configuration not stated) | 34% | 98% (active) | 91.7% (active) | 32% | 99% (active) | 91.5% (active) | 60% | 99% (active) | 92.2% (active) | 57% | 99% (active) | 90.3% (active) | 67% | 99% (active) | 91.5% (active) | 31% | 98% (active) | 90.2% (active)
Oc1c(Br)cc(Br)c2cccnc12 | 93% (active) | 97% (active) | 98.7% (active) | 35% | 97% (active) | 98.9% (active) | 88% (active) | 97% (active) | 98.5% (active) | 82% (active) | 97% (active) | 97.3% (active) | 28% | 88% (active) | 98.3% (active) | 96% (active) | 96% (active) | 98.4% (active)
O=c1ncccn1[C@@H]1O[C@H](CO)[C@H](O)C1O (some centres not stated) | 21% | 22% | 64.3% | 13% | 12% | 28.4% | 15% | 12% | 4.15% | 10% | 12% | 10.8% | 23% | 10% | -5.75% | 7% | 31% | -9.3%
c1c[n+](CCC2CCCCC2)ccn1 | -15% | 6% | 89% (active) | -14% | -23% | 97% (active) | -33% | -21% | 94.3% (active) | -26% | 10% | 73.1% (active) | -6% | 28% | 63.7% | -28% | 3% | 69.5%
C/C(=N/NC(=O)C[n+]1ccccc1)C(CN(CC(C)C)CC(C)C)C(=O)Nc1ccc(C)cc1C (configuration not stated) | 5% | 5% | 30.1% | -10% | -10% | 40.2% | 5% | 5% | 8.65% | 5% | 5% | 41% | 12% | 12% | 58% | 6% | 6% | 70.2% (active)
Cc1ccccc1NCc1ccccc1Cl | -141% | 98% (active) | 99% (active) | -55% | 99% (active) | 99.5% (active) | -66% | 99% (active) | 98.5% (active) | -83% | 99% (active) | 99% (active) | -65% | 99% (active) | 99.5% (active) | -105% | 98% (active) | 96.7% (active)
O=C(OC1C2CCC2C2CC21)c1ccc([N+](=O)[O-])cc1[N+](=O)[O-] (configuration not stated) | 26% | 95% (active) | 36% | 14% | 99% (active) | 37.5% | 24% | 98% (active) | 59.1% | 6% | 99% (active) | 39.5% | -5% | 93% (active) | 37.2% | 25% | 98% (active) | 62.9%
CCc1cc(CC)c(-c2ccco2)c(COC(=O)NC)c1 | -1% | 68% | 95.4% (active) | -3% | 64% | 94.2% (active) | -4% | 78% (active) | 94.3% (active) | -7% | 25% | 77.4% (active) | -8% | 72% (active) | 96% (active) | -1% | 86% (active) | 96.3% (active)
COc1cccc(C2Nc3ccccc3C(=O)N2N2CCOCC2)c1 (configuration not stated) | 3% | -2% | 50.9% | 1% | 6% | -7.2% | 1% | 0% | 32.4% | 0% | -6% | -21.6% | -2% | -5% | 7.4% | -2% | -3% | -5.05%
C/C(=N\N(C)C(=S)Nc1ccccc1)c1ccccn1 | -2% | 11% | 93.5% (active) | -4% | 9% | 63.2% | -6% | 22% | 71.7% (active) | -5% | -18% | 54.9% | -12% | 36% | 82% (active) | -10% | 65% | 61.8%
O=S1(=O)C(Br)=Cc2ccccc21 | 16% | 99% (active) | 99.3% (active) | -6% | 99% (active) | 99.3% (active) | 25% | 99% (active) | 98.7% (active) | 17% | 99% (active) | 97.7% (active) | 13% | 99% (active) | 99.4% (active) | 23% | 99% (active) | 98.7% (active)
NC(N)=NC(N)=Nc1ccc(-c2ccccc2)cc1 | -17% | 96% (active) | -11.6% | 1% | 96% (active) | 14.6% | 2% | 97% (active) | 2.45% | -8% | 93% (active) | 7.8% | -1% | 97% (active) | 76.5% (active) | 4% | 96% (active) | 32.4%
CCCC/C=C(/CCCNCCCC)[Si](C)(C)C | 70% (active) | 97% (active) | 91.8% (active) | 72% (active) | 99% (active) | 93.7% (active) | 90% (active) | 99% (active) | 94.2% (active) | 73% (active) | 98% (active) | 92.8% (active) | 90% (active) | 99% (active) | 92.7% (active) | 91% (active) | 98% (active) | 91.9% (active)
Nc1ccc(Oc2ccccc2)cc1 | 2% | 38% | 67.5% | -3% | 7% | 33.9% | -9% | 37% | 75.6% (active) | -1% | 1% | 1.2% | 0% | -18% | 25.4% | -3% | 28% | 54.8%
Cc1ccc(S(=O)(=O)NCCSCCSCCNS(=O)(=O)c2ccc(C)cc2)cc1 | -1% | -7% | 55.4% | -2% | -8% | 92.2% (active) | -2% | 1% | 50.5% | -3% | -5% | 86.9% (active) | 0% | -1% | 94.6% (active) | -2% | -2% | 55.2%
C/C(=N/NC(=O)c1ccccc1S(N)(=O)=O)C(CN1CCCCC1)C(C1=C(O)C2C=CC=CC2OC1=O)c1ccccc1 (configuration not stated) | 41% | 41% | 89.7% (active) | 25% | 25% | 91.4% (active) | 19% | 19% | 91% (active) | 8% | 8% | 88.8% (active) | 31% | 31% | 88.8% (active) | 22% | 22% | 88% (active)
